Shown are actives, neighbours in structure and some others; about 4.6% of the full set was active somewhere.
TRHR ag: activates the human TRH receptor; P34981; TRHR cells, calcium flux fluo-8, FDSS agonist mode; activation, % at 2 µM; hit rate 0.18% among 360,000; note: 0% is about no effect
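Agonist-mode FDSS calcium read (Ex 480/Em 530, 1 s cycles) in 1536-well TRHR cells with fluo-8 dye, after 10-cycle baseline and 23 nL compound addition; TRH at EC20 (10 nM final) added afterwards for the enhancer phase.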
D1 potentiator: potentiators of human D1 dopamine receptor | HEK293 TREx D1 cells, calcium flux, dopamine EC20 potentiation | hit rate 0.036% among 360,000 | P21728 | potentiation, % at 10 µM; in the data active = potentiation above about 30%; note: 0% is about no effect
Target sequence (P21728 whole entry, looked up): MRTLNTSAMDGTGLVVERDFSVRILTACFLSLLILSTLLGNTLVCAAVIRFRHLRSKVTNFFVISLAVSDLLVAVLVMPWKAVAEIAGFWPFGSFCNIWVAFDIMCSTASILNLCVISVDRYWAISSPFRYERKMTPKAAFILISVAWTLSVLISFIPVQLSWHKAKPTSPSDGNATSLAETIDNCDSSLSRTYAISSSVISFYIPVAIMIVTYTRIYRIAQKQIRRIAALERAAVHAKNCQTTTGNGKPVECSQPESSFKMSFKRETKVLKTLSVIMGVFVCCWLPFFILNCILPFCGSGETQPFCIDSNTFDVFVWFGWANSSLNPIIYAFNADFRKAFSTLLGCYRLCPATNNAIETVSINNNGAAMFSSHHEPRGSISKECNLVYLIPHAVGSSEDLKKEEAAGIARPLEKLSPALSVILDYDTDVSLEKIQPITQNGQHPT
TRHR enhancer: TRH receptor (human) allosteric enhancement | TRHR cells, fluo-8 calcium fluorescence, EC20 TRH enhancement | enhancement, % at 2 µM | hit rate 0.66% among 360,000; in the data active = enhancement above about 30%; note: 0% is about no effect
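TRHR-expressing cells loaded with fluo-8 calcium dye were read kinetically (ex 480/em 530) during compound addition, then stimulated with an EC20 of TRH (10 nM final). Enhancement of the Gq-mediated intracellular calcium response was scored.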
D1 ag: human D1 receptor agonism | HEK293 T-REx D1 cells, calcium flux, agonist mode | hit rate 1% among 360,000 | activation, % at 2 µM | AID 504660 | P21728; note: 0% is about no effect
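Agonism was scored from calcium flux recorded over 180 s (1 read/s) after pintool compound addition, following a 10-cycle baseline. Cells were inducible force-coupled HEK293 TREx D1, plated overnight at 30 C and loaded with no-wash calcium dye.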
D1 antagonist: human D1 dopamine receptor antagonism. activity change, negative = inhibition, % at 10 µM. P21728. hit rate 3.2% among 360,000. HEK293 TREx D1 cells, calcium flux, dopamine EC80; hits give low values; in the data active = activity change below about -30%; note: % is set by controls: 0 for no effect and ±100 for the full control effect
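Antagonism measured as reduced calcium response to an EC80 dopamine addition following 180 s compound pre-read; cells were inducible HEK293 Trex D1 plated overnight at 30 C, read kinetically at 1 cycle/sec.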
* marks the source's active call; other numbers are inactive results; . = no result given; ! = repeats disagree. Cut-off read from the data, not from the text of the source, unless noted: active = activation above about 30%; inactive = the rest.

SMILES	TRHR ag	D1 potentiator	TRHR enhancer	D1 ag	D1 antagonist
COc1ccc(-c2cc(C(=O)N3CCN(c4ccccc4)CC3)c3ccccc3n2)cc1	0	-6	-15	3	-37*
Cc1ccc(S(=O)(=O)N2CCCC2)cc1C(=O)Nc1ccc(-n2cnnn2)cc1	0	-10	-1	5	-31*
CC(C)CC1C(C#N)=C(N)SC(N)=C1C#N	-1	-3	4	38*	-9
CCOC(=O)c1sc(NC(C)=O)cc1C	1	-14	4	0	3
Cc1cccc(Nc2nc3ccccc3n3c(N)nnc23)c1	-1	-2	2	0	-1
Cc1ccc(C)c(Nc2c([N+](=O)[O-])ccc3nonc23)c1	-1	5	14	108*	66
CCOc1ccc(NC(=O)Cn2c(=O)n(Cc3ccccc3)c(=O)c3sc4ccccc4c32)cc1	0	-4	-1	3	-16
COc1ccc(OC)c(NC(=O)CC2C(=O)NCCN2C(=O)C(F)(F)F)c1 (configuration not stated)	0	3	-6	1	-11
O=C(Nc1ccccc1)c1cc(N2CCOCC2)nc2ccccc12	0	0	1	1	-55*
COc1cc(OC)cc(C(=O)OCc2cc3ccccc3[nH]c2=O)c1	0	-12	22	0	-40*
Cc1cc(C)c(NC(=O)Cn2nnc(-c3nc(-c4ccccc4)no3)c2N)c(C)c1	0	0	1	0	-5
CCOc1ccc(NC(=O)c2oc3ccccc3c2NC(=O)Cc2ccc(F)cc2)cc1	0	2	3	0	10
COc1ccc(-c2nc(N3CCN(S(=O)(=O)c4ccc(F)cc4)CC3)c3ccccc3n2)cc1	-1	3	39*	5	-31*
CC1CCN(C(=O)Cn2c(=O)oc3cc(S(=O)(=O)N4CCCCC4)ccc32)CC1	0	48*!	0	2	-10
O=C(c1ccc2nccnc2c1)N1CCN(c2cccc(C(F)(F)F)c2)CC1	0	1	31*	-1	20
Cc1ccccc1NC(=O)Cn1nc(C(F)(F)F)cc1C1CC1	0	0	1	3	3
Clc1cccc2c1CCN(Cc1nc(-c3cnccn3)no1)C2	0	-14	-17	0	-90*
CCOc1ccc2nc(NC(=O)CS(=O)(=O)c3ccc(Cl)cc3)sc2c1	0	-1	-1	-3	.
Cc1cc(=O)[nH]c(SCC(=O)Nc2cccc(C(F)(F)F)c2)n1	0	0	-2	2	-32*
COc1ccc(CN(C)C(=O)c2ccc(OCC(=O)Nc3cccc(C(F)(F)F)c3)c(OC)c2)c(OC)c1	-1	-5	7	7	-13
COc1cc(/C=c2\s/c(=C(/C#N)C(=O)N3CCCC3)n(-c3ccccc3)c2=O)ccc1O	72*	0	11	138*	0
CSc1ccc(C2CC(=O)Nc3c2c(=O)n(C)c(=O)n3C)cc1 (configuration not stated)	1	-8	4	4	-5
COc1ccc(S(=O)(=O)n2nc(-n3c(C)ccc3C)c3c(F)cccc32)cc1OC	-1	-11	1	9	-34*
CC(C)CN1C(=O)NC2(CCCc3ccccc32)C1=O (configuration not stated)	-1	11	-1	1	-80*
Cc1ccc2nc3c(cc(C(=O)NCc4ccco4)c(=N)n3C3CCCC3)c(=O)n2c1	8	.	-1	39*	9
SMILES	TRHR ag	D1 potentiator	TRHR enhancer	D1 ag	D1 antagonist
CCC(=O)NNC(=S)NC(=O)c1ccc(C)cc1	1	-3	1	6	-9
O=C(COC(=O)COc1ccc(Cl)cc1Br)NCc1cccs1	0	-9	12	0	-32*
CCOc1ccc(Nc2c(S(=O)(=O)c3ccccc3)cnc3ccc(CC)cc23)cc1	0	-7	-1	2	-14
COC(=O)c1cc2oc3ccccc3c2n1Cc1cccc(C)c1	1	2	-2	10	-3
C=CCNC(=O)c1onc(CSc2cccc(OC)c2)c1C(=O)NCC=C	0	0	-4	0	-49*
CCOC(=O)N1CCN(CCC(=O)c2ccc(OC)cc2)CC1	0	6	7	-2	-35*
CC1CCN(CCCNC(=O)c2cc(Sc3ccc(F)cc3)nc3ccccc23)CC1	4	-1	-5	44*	-10
CN1CCc2nc(NC(=O)c3cccc(S(=O)(=O)N4CCc5ccccc54)c3)sc2C1	0	-6	0	5	-10
O=C(CSc1n[nH]c(-c2cccnc2)n1)Nc1ccccc1	0	-5	-4	0	5
Cc1ccc(CNS(=O)(=O)c2ccc3c(c2)OCCO3)cc1	0	-6	-7	10	-6
CCCCCCn1c(/C=C/c2ccccc2)nc2ccccc21	2	-6	-7	16	-31*
COc1ccc(NC(=O)CSc2nncn3c2cc2oc(C)cc23)cc1OC	0	-5	-9	11	-25
Cc1ccc(CNC(=O)c2ccc3c(c2)N(Cc2ccccc2F)C(=O)c2ccccc2S3(=O)=O)cc1	1	-1	1	7	-5
Cc1ccc(/C=C/c2onc(C)c2S(=O)(=O)N2CCC(C(=O)NCc3ccc(C)o3)CC2)cc1	-1	-3	27	11	10
Cn1nnc2c(NCCc3ccccc3)ncnc21	0	-4	18	2	.
Nc1c2c(nc3ccccc13)CCC2	1	-9	2	-1	-43*
Cc1nc2ccc(S(=O)(=O)NC(C(=O)NCc3ccc(Cl)cc3)C(C)C)cc2s1 (configuration not stated)	-1	-2	-4	0	3
Cc1ccc(OC(=O)c2ccc(Br)o2)cc1	0	4	-5	102*	-48*
COc1cc(/C=C/c2cc[n+](C)cc2)ccc1OCC(=O)Nc1ccccc1	1	-7	-2	2	-9
CCC1(c2ccc(F)cc2)NC(=O)N(CC(=O)Nc2cccnc2Cl)C1=O (configuration not stated)	5	5	4	43*	6
O=c1ccc2c(-c3ccccc3)c3ccc(O)cc3oc-2c1	0	8	5	0	-4
N#Cc1ccccc1S(=O)(=O)N1CCN(S(=O)(=O)c2ccc3c(c2)OCCO3)CC1	1	1	-1	8	-37*

Source: PubChem BioAssay
